Screening data from PubChem.
Anthrax LF inh2 = anthrax lethal factor protease inhibition | P15917 | multiplex microsphere protease cleavage assay, LF | inhibition, % at 10 µM | 360,000 tested, 0.12% active
Target sequence (P15917 whole entry, looked up): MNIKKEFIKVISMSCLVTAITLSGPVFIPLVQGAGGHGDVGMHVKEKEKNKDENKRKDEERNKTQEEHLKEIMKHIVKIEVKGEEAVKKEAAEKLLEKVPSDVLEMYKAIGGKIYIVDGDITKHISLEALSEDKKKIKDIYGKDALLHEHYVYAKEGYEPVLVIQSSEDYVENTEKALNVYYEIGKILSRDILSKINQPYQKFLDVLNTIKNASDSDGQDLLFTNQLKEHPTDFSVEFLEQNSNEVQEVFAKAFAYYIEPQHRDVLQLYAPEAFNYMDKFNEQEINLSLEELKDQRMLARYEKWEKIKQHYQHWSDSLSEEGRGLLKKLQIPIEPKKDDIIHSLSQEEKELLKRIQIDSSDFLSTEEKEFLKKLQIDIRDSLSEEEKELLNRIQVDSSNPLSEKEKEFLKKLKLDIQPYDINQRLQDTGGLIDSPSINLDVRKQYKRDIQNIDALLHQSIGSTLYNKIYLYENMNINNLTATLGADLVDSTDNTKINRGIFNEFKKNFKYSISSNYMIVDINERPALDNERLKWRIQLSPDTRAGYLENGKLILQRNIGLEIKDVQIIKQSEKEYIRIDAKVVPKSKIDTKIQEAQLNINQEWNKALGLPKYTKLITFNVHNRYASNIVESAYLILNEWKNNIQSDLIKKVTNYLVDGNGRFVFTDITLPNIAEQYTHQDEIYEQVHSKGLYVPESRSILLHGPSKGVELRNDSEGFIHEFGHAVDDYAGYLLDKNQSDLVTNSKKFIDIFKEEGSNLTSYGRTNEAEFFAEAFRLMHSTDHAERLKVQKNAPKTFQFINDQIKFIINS
BoNT F protease = BoNT F light chain protease inhibition; Multiplex microsphere protease cleavage assay, flow cytometry; inhibition, % at 10 µM; 360,000 tested, 0.22% active; AID 588497; in the data active means inhibition above about 35%, passing the limit was not always enough; inconclusive means no clear call, values can overlap the other calls
BJeLR lethal = kills HRASV12-expressing BJeLR cells. AID 1554. inhibition, % (test concentration not listed). BJeLR (HRASV12) viability, CellTiter-Glo ATP luminescence, 48 h. 300,000 tested, 0.17% active; in the data active means inhibition above about 50%; inconclusive means no clear call, values can overlap the other calls
BoNT-A LC inh2 = blocks Botulinum neurotoxin A light chain protease | AID 588499 | 360,000 tested, 0.17% active | inhibition, % at 10 µM | multiplex microsphere protease substrate cleavage, flow cytometry
Bead autofluor = flagged as autofluorescent in microsphere protease counterscreen. 360,000 tested, 3.1% active. compound autofluorescence counterscreen, microsphere flow cytometry; active compounds read high. AID 624483. fluorescence intensity (concentration not given with the values); in the data active means fluorescence intensity above about 16000; inconclusive means no clear call, values can overlap the other calls
Numbers stand for hits; 0 = inactive; ? = inconclusive; - = not tested or not shown; ! = not confirmed by another sample. Sampled rows, rich in hits. Any-hit rate of the full collection: about 3.5%. Unless noted, no stated cut-off is given here; in the data, active means inhibition above about 30%; inconclusive means no clear call, values can overlap the other calls; inactive means below that.

SMILES	Anthrax LF inh2	BoNT F protease	BJeLR lethal	BoNT-A LC inh2	Bead autofluor
Cc1cc(C)cc(NC(=O)C2CCCN2C(=O)Oc2ccccc2)c1 (stereo unspecified)	0	0	0	0	0
CCOCCCn1c(=NC(C)=O)c(C(=O)OCC)cc2c(=O)n3ccccc3nc21	0	0	0	0	23789!
CCC(C)(C)n1nnnc1C(c1cc2cc(OC)ccc2[nH]c1=O)N1CCc2ccccc21 (stereo unspecified)	0	0	0	0	16186
CCCc1nc2ccc(Cl)cn2c1Cc1ccsc1	0	0	-	0	0
CCOC(=O)CC1C(=O)NCCN1C(=O)c1sc2ccccc2c1Cl (stereo unspecified)	0	0	0	0	0
Fc1ccc(-c2nnc(CSc3nnc(-c4cccs4)o3)o2)cc1	0	0	0	0	0
Cc1ccc(-c2ccc(=O)[nH]n2)cc1	0	0	0	0	21252
Cc1ccc(S(=O)(=O)Nc2ccc(NC(=O)CN3CCCCC3)c(Cl)c2)cc1	0	0	0	0	19818
COC(=O)c1ccsc1NC(=O)CSc1nnnn1-c1ccccc1SC	0	0	0	0	24392
COc1ccc(OC)c(N=c2oc3c(OC)cccc3cc2C(=O)NCc2ccco2)c1	0	0	0	0	16799
N#CC1=C(N)SC(N)=C(C#N)C1C1CC=CCC1 (stereo unspecified)	0	0	0	0	0
CC1(C)Cc2nc3sc4c(=O)n(CC(=O)NCc5ccccc5)cnc4c3cc2CO1	0	0	-	0	16709
CN1/C(=C\C=C2/SC(=S)N(CC(=O)O)C2=O)C(C)(C)c2ccccc21	0	0	0	0	0
CCCCNC(=O)C1(C)CCN1C(=O)c1oc2ccccc2c1C (stereo unspecified)	0	0	-	0	0
CC1(C)NC(=O)N(CCCOc2ccccc2Br)C1=O	0	0	0	0	16174
NC(=O)COc1cccc2cccnc12	0	0	0	0	16622
O=C(O)C1OC2OC3(CCCCC3)OC2C2OC3(CCCCC3)OC12 (stereo unspecified)	0	35.7	0	0	0
CC(C)(C)NC(=O)CN(C(=O)C1(C)CC(=O)N=C2C=CC=CN21)C1CCCC1 (stereo unspecified)	0	0	0	0	23762
CCOC(=O)C1CCCN(C(=O)C(C)Oc2ccc(Cl)cc2Cl)C1 (stereo unspecified)	0	0	-	?	22441
Cn1c(=O)c2c(nc(NCCCN3CCOCC3)n2Cc2cccc(Cl)c2)n(C)c1=O	0	0	0	0	22276
Cc1ccc(-n2c(=O)c(C#N)cc3c(=O)n4cccc(C)c4nc32)cc1	0	0	0	?	20956
Cc1snc(SCC(=O)c2ccc(Cl)cc2)c1C#N	0	0	0	?	22846
CCOC(=O)c1cc2c(=O)n3ccccc3nc2n(C(C)C)c1=NC(=O)c1ccncc1	0	0	0	0	0
CCOC(=O)c1oc2ccccc2c1CN1CCOCC1	0	0	0	0	21460
CCn1c(=O)n(CC)c2cc(N3CCCC3)c(NC(=O)c3ccc(C)c([N+](=O)[O-])c3)cc21	0	0	0	0	0
SMILES	Anthrax LF inh2	BoNT F protease	BJeLR lethal	BoNT-A LC inh2	Bead autofluor
COc1ccc(NC(=O)CN(C)C(=O)CCc2c[nH]c3ccccc23)cc1	0	0	0	0	0
COc1cc(/C=N/N2CCN(Cc3ccc(Cl)cc3)CC2)ccc1OC(C)=O	0	?	0	0	0
Oc1ccc(N=Cc2ccc(-c3cccs3)s2)cc1	0	0	0	0	16163
O=Cc1ccc(-c2cccs2)s1	0	0	-	0	0
CC(C)N1C(=O)CCC1C(=O)NC1CCCC1 (stereo unspecified)	0	0	0	0	20690
Cc1ccccc1NC(=O)c1ccc2c(c1)C(=O)N(CCC(C)C)C2=O	0	0	0	0	0
Cc1ccc(C(=O)Nc2ccc(S(=O)(=O)NCc3ccco3)cc2)cc1	0	0	0	0	21876
CCc1c(C)sc(NC(=O)CC#N)c1C#N	0	0	0	0	0
CCn1c(SCc2nc3ccccc3[nH]2)nnc1-c1cccs1	0	0	0	?	21099
COc1ccc(-c2ccnc3nc(Sc4ncc(C(F)(F)F)cc4Cl)nn23)cc1	0	0	0	0	20277
CCc1ccc2c(c1)CCCN2C(=O)c1ccccc1C(=O)O	0	0	0	0	19882
Cc1ccc(S(=O)(=O)Nc2cc(C(=O)N3CCOCC3)ccc2N2CCCCC2)cc1	0	0	0	0	0
CCOC(=O)[C@]12CCCC=C1N(Cc1ccc(Cl)cc1Cl)C(=O)[C@H](CC(=O)N1CCC(c3ccccc3)CC1)C2	0	0	-	0	0
O=C(NCc1cccnc1)C1Cc2c(-c3ccc(Cl)cc3)ccnc2O1 (stereo unspecified)	0	0	-	0	0
O=C1CC(C(=O)O)c2ccccc2N1 (stereo unspecified)	0	0	0	0	0
CCOC(=O)c1cc(C(=O)NCc2ccc(Cl)cc2Cl)nn1C	0	0	0	0	0
Cc1c(C(=O)N(C)Cc2ccc(F)cc2)sc(=O)n1Cc1ccc(Cl)c(Cl)c1	0	0	-	0	0
COCCCNC(=O)Cn1cc(C(C)=O)c2ccccc21	0	0	0	0	20880
CCOCCCNC(=O)c1c(C)[nH]c(C(=O)OCC)c1C	0	0	0	0	16166
COC(=O)[C@H](Cc1ccccc1)NC(=O)N1CCN(c2ccc(F)cc2)CC1	-	-	0	-	-
CNC(=O)CN1C(=O)NC(Cc2c[nH]c3ccccc23)C1=O (stereo unspecified)	0	0	0	0	0
Cc1cc(OC(C)C(=O)N2C[C@H]3C[C@@H](C2)c2cccc(=O)n2C3)c2c(C)c(C)c(=O)oc2c1 (stereo partly specified)	0	0	0	0	0
CCN(CC)C(=O)CSc1nnc(-c2ccccc2)n1-c1ccccc1	0	0	0	0	0
Cc1ccccc1NC(=O)/C=C/c1cccc(C(F)(F)F)c1	0	0	0	0	0
Cc1cc(C(F)(F)F)nn1CC(=O)Nc1ccc2c(c1)OCO2	0	0	0	0	0
SMILES	Anthrax LF inh2	BoNT F protease	BJeLR lethal	BoNT-A LC inh2	Bead autofluor
Cc1ccc2c(c1)N(CCC(=O)N1CCC3(CC1)OCCO3)C(=O)CO2	0	0	0	0	22602
O=C(CSc1nc2ccccc2s1)c1cc2ccccc2o1	0	0	0	0	23696
CCOc1ccc(CCN2C(=O)C(=O)N([C@@H](Cc3ccccc3)CN3CCC[C@H]3CN3C(=O)C(=O)NC[C@@H]3Cc3ccccc3)C[C@@H]2Cc2ccc(O)cc2)cc1	0	0	-	0	0
COc1ccc(N(CC(=O)Nc2ccc(C)cn2)S(=O)(=O)c2c(C)noc2C)cc1	0	0	0	0	17199
CCCOc1ccc(CN(C(=O)c2cccc(OC)c2)C2CCS(=O)(=O)C2)cc1 (stereo unspecified)	0	0	0	0	0
CCOC(=O)c1sc2nc(CC(=O)OC)nc(NCCN(CC)CC)c2c1C	0	0	0	0	18785
CCOC(=O)c1[nH]c(C)c(C(=O)N(C)Cc2ccccc2)c1C	0	0	0	0	18491
CCOc1cc(C=O)ccc1OCCCN1C(=O)NC(C)(C)C1=O	0	0	0	0	22259
COc1ccc(CN=CC2=C(O)CC(C)(C)CC2=O)cc1	0	0	0	0	24658
